# From ChEMBL document CHEMBL2218924, “A broad activity screen in support of a chemogenomic map for kinase signalling research and drug discovery” (Biochem J, 2013)
# Columns and labels:
# [1] = molecular target: Serine/threonine-protein kinase mTOR (Homo sapiens) (UniProt P42345); settings: at 1 µM
# [2] = molecular target: Serine/threonine-protein kinase mTOR (Homo sapiens) (UniProt P42345); settings: at 10 µM
# [3] = molecular target: Ribosomal protein S6 kinase beta-1 (Homo sapiens) (UniProt P23443); settings: at 1 µM
# [4] = molecular target: Ribosomal protein S6 kinase beta-1 (Homo sapiens) (UniProt P23443); settings: at 10 µM
# [5] = molecular target: T1, Serine/threonine-protein kinase NLK (Homo sapiens) (UniProt Q9UBE8); settings: at 1 µM
# T1 sequence (whole entry): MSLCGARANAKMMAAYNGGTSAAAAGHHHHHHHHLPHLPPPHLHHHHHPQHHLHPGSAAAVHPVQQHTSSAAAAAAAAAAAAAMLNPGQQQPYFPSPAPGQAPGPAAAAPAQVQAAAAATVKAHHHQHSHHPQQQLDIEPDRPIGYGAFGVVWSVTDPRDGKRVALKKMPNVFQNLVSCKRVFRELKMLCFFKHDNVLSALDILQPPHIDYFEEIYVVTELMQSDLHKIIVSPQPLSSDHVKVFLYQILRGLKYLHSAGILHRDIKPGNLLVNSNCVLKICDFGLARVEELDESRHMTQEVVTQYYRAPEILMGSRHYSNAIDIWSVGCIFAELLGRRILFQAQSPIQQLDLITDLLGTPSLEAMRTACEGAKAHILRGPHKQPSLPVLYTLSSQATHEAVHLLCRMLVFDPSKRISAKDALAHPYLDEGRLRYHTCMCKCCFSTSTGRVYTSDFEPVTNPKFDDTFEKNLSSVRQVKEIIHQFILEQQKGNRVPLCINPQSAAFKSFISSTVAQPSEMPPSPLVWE
# [6] = molecular target: T1, Serine/threonine-protein kinase NLK (Homo sapiens); settings: at 10 µM
# [7] = molecular target: Serine/threonine-protein kinase PAK 2 (Homo sapiens) (UniProt Q13177); settings: at 1 µM
# [8] = molecular target: Serine/threonine-protein kinase PAK 2 (Homo sapiens) (UniProt Q13177); settings: at 10 µM
# [9] = molecular target: Serine/threonine-protein kinase mTOR (Homo sapiens) (UniProt P42345); settings: at 1 µM; remark: listed apart in the source
# [10] = molecular target: Serine/threonine-protein kinase mTOR (Homo sapiens) (UniProt P42345); settings: at 10 µM; remark: listed apart in the source
# [11] = molecular target: Serine/threonine-protein kinase Nek6 (Homo sapiens) (UniProt Q9HC98); settings: at 1 µM
# [12] = molecular target: Mast/stem cell growth factor receptor Kit (Homo sapiens) (UniProt P10721); settings: at 10 µM
# [13] = molecular target: Proto-oncogene tyrosine-protein kinase Src (Homo sapiens) (UniProt P12931); settings: at 1 µM
# [14] = molecular target: Proto-oncogene tyrosine-protein kinase Src (Homo sapiens) (UniProt P12931); settings: at 10 µM
# [15] = molecular target: Serine/threonine-protein kinase Nek7 (Homo sapiens) (UniProt Q8TDX7); settings: at 1 µM
# [16] = molecular target: Serine/threonine-protein kinase Nek7 (Homo sapiens) (UniProt Q8TDX7); settings: at 10 µM
# [17] = molecular target: Serine/threonine-protein kinase Nek6 (Homo sapiens) (UniProt Q9HC98); settings: at 10 µM
# [18] = molecular target: Mast/stem cell growth factor receptor Kit (Homo sapiens) (UniProt P10721); settings: at 1 µM
# [19] = molecular target: T2, Eukaryotic elongation factor 2 kinase (Homo sapiens) (UniProt O00418); settings: at 1 µM
# T2 sequence (whole entry): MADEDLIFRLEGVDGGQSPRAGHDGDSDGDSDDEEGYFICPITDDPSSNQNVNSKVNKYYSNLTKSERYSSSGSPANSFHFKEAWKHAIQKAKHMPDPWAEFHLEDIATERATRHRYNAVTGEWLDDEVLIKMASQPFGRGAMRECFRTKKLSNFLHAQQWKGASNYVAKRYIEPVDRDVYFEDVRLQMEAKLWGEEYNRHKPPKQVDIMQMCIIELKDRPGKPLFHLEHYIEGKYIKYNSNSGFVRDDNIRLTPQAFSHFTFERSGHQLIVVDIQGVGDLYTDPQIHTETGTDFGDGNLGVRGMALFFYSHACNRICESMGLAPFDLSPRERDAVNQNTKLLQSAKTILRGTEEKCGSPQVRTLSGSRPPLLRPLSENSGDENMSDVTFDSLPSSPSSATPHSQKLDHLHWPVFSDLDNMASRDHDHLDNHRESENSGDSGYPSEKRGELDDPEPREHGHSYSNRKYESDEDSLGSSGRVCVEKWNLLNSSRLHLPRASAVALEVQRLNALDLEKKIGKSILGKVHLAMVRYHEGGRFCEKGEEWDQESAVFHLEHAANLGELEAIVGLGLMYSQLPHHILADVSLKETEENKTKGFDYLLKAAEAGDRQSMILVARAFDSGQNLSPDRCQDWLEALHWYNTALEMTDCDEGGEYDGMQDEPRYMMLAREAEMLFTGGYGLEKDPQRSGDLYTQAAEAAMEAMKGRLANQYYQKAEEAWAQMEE
# Chain of Serine/threonine-protein kinase Nek7 (Homo sapiens) (Q8TDX7 whole entry, looked up): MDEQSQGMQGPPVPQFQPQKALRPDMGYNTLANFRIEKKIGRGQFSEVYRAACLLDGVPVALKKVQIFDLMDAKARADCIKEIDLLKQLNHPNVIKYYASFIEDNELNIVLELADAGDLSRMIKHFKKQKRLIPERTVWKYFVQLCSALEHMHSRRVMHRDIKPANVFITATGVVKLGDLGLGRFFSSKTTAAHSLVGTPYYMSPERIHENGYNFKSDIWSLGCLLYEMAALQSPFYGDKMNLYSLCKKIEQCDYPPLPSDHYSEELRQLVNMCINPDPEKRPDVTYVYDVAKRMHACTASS
# Chain of Serine/threonine-protein kinase PAK 2 (Homo sapiens) (Q13177 whole entry): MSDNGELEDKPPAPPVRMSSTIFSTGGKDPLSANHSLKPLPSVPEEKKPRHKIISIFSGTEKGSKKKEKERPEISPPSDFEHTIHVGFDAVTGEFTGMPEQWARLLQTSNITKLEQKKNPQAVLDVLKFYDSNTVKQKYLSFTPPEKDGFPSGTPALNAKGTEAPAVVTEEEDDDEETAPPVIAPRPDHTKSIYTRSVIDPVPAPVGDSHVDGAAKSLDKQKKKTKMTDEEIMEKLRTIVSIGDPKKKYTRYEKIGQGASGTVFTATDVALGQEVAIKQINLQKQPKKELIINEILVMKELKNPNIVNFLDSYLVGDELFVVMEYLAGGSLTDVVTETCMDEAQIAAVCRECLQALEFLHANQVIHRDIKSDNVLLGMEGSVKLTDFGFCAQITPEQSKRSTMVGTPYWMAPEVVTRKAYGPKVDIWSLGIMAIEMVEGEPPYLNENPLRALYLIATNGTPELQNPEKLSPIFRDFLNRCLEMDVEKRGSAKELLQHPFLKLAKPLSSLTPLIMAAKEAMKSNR
# Chain of Mast/stem cell growth factor receptor Kit (Homo sapiens) (P10721 whole entry): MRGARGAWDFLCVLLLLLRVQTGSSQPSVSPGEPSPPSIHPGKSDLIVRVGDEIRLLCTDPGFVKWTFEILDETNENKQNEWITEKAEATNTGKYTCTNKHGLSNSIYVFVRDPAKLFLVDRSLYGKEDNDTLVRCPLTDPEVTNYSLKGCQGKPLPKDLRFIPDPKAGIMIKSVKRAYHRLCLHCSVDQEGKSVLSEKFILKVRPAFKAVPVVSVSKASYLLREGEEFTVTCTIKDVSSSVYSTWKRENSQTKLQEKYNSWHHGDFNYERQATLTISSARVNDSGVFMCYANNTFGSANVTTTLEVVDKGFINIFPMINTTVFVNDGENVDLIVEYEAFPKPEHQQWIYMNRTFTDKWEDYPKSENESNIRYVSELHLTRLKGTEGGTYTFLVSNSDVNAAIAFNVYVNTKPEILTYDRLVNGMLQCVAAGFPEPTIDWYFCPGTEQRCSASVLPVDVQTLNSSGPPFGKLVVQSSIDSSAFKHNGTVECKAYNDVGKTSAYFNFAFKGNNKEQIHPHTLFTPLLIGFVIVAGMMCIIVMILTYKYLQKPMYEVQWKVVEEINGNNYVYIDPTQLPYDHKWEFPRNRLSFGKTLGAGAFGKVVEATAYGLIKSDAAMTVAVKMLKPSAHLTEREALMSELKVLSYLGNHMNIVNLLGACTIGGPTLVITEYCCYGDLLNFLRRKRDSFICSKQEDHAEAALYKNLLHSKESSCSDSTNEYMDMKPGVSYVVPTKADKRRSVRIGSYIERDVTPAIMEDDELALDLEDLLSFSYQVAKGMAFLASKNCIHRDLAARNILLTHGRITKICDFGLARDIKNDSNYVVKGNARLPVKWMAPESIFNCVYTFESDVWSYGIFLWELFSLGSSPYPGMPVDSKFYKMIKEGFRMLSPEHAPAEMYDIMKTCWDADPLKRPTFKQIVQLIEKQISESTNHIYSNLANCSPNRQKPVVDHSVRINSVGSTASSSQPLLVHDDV
# Chain of Serine/threonine-protein kinase Nek6 (Homo sapiens) (Q9HC98 whole entry): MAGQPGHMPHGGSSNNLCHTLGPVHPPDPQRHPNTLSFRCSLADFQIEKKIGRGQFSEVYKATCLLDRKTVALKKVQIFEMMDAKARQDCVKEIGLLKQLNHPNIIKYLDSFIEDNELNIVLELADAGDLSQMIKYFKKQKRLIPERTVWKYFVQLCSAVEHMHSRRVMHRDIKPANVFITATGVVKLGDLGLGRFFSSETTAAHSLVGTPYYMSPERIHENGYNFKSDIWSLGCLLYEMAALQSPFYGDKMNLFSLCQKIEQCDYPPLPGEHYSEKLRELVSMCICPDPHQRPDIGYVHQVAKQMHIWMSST
# Chain of Ribosomal protein S6 kinase beta-1 (Homo sapiens) (P23443 whole entry, looked up): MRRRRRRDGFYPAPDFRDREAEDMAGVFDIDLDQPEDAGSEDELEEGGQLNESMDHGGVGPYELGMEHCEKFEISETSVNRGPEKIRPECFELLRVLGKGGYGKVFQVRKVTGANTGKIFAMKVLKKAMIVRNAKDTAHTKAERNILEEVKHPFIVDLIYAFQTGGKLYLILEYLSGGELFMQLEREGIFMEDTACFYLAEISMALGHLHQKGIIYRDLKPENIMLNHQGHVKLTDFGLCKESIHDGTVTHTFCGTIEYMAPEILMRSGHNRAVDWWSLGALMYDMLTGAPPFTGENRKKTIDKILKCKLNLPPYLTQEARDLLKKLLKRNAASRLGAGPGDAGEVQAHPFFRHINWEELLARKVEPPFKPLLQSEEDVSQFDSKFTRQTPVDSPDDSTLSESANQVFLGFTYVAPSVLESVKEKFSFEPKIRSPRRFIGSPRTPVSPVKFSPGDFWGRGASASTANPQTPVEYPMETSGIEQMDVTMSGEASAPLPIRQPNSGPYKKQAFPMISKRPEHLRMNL
compound,measurement,setting,value
O=C1NC(=O)C(c2cn(CCCO)c3ncccc23)=C1c1cnccn1,residual activity,[1],119%
same,residual activity,[2],84%
same,residual activity,[3],91%
same,residual activity,[4],76%
same,residual activity,[5],98%
same,residual activity,[6],93%
same,residual activity,[7],89%
same,residual activity,[8],99%
N#C/C(=C1/Nc2ccccc2S1)c1ccnc(NCCc2cccnc2)n1,residual activity,[9],89%
same,residual activity,[10],62%
same,residual activity,[3],72%
same,residual activity,[4],39%
same,residual activity,[11],119% (inactive)
N#C/C(=C\c1ccc(O)c(O)c1)C(=O)NCc1ccccc1,residual activity,[12],100%
same,residual activity,[13],87%
same,residual activity,[14],104%
same,residual activity,[4],65%
same,residual activity,[15],101% (inactive)
same,residual activity,[16],125% (inactive)
same,residual activity,[7],103%
same,residual activity,[8],85%
O=C1Cc2c([nH]c3ccc(Br)cc23)-c2ccccc2N1,residual activity,[3],66%
same,residual activity,[4],53%
same,residual activity,[15],100% (inactive)
same,residual activity,[16],94% (inactive)
same,residual activity,[5],83%
same,residual activity,[6],54%
same,residual activity,[7],91%
same,residual activity,[8],75%
O=C(NC(NC(=S)Nc1ccc(F)c([N+](=O)[O-])c1)C(Cl)(Cl)Cl)C(c1ccccc1)c1ccccc1 (stereo unspecified),residual activity,[13],98%
same,residual activity,[14],83%
same,residual activity,[9],102%
same,residual activity,[10],92%
same,residual activity,[1],88%
same,residual activity,[2],78%
same,residual activity,[3],141%
same,residual activity,[4],99%
same,residual activity,[16],96% (inactive)
same,residual activity,[5],103%
same,residual activity,[6],101%
COc1ccc(CNC(=O)Nc2ncc([N+](=O)[O-])s2)cc1,residual activity,[13],60%
same,residual activity,[14],38%
same,residual activity,[11],114% (inactive)
same,residual activity,[17],103%
CC(C)N(CCC(=O)c1ccc2ccccc2c1)Cc1ccccc1,residual activity,[13],79%
same,residual activity,[3],77%
same,residual activity,[4],53%
same,residual activity,[8],81%
CCCCc1c(-c2ccc(OC)cc2)[nH]c2nccnc12,residual activity,[13],61%
same,residual activity,[14],41%
same,residual activity,[1],108%
same,residual activity,[4],70%
same,residual activity,[11],113% (inactive)
same,residual activity,[17],100%
same,residual activity,[16],112% (inactive)
same,residual activity,[5],83%
same,residual activity,[7],112%
same,residual activity,[8],103%
CC(C)(C)c1nc2c3ccc(F)cc3c3c(=O)[nH]ccc3c2[nH]1,residual activity,[18],119%
same,residual activity,[12],101%
same,residual activity,[3],47%
same,residual activity,[4],44%
same,residual activity,[5],34%
same,residual activity,[6],19%
CCOc1nc(NC(=O)Cc2cc(OC)ccc2OC)cc(N)c1C#N,residual activity,[1],124%
same,residual activity,[2],80%
same,residual activity,[3],140%
same,residual activity,[4],100%
CN([C@@H](Cc1ccc(OS(=O)(=O)c2cccc3cnccc23)cc1)C(=O)N1CCN(c2ccccc2)CC1)S(=O)(=O)c1cccc2cnccc12,residual activity,[13],100%
same,residual activity,[14],71%
same,residual activity,[1],81%
same,residual activity,[5],100%
same,residual activity,[6],99%
same,residual activity,[8],98%
O=S(=O)(NCCNC/C=C/c1ccc(Br)cc1)c1cccc2cnccc12,residual activity,[2],62%
same,residual activity,[3],13%
same,residual activity,[4],5%
O=c1c(-c2ccc(F)cc2)c(-c2ccncc2)[nH]n1-c1ccc(Cl)cc1,residual activity,[14],79%
same,residual activity,[1],125%
same,residual activity,[2],70%
same,residual activity,[3],129%
same,residual activity,[11],101% (inactive)
same,residual activity,[5],42%
same,residual activity,[6],12%
Nc1n[nH]c2nc3ccccc3nc12,residual activity,[14],83%
same,residual activity,[9],80%
same,residual activity,[10],84%
same,residual activity,[3],78%
same,residual activity,[4],47%
same,residual activity,[5],97%
same,residual activity,[6],91%
COc1ccc(Cl)cc1NC(=O)Nc1cc(C)nc2ccccc12,residual activity,[3],97%
same,residual activity,[4],62%
same,residual activity,[5],99%
same,residual activity,[6],82%
O=c1cc(N2CCOCC2)oc2c(-c3ccccc3)cccc12,residual activity,[9],24%
same,residual activity,[10],27%
same,residual activity,[4],63%
same,residual activity,[6],72%
NC(=O)c1cccc(-c2cc(Nc3ccc(OC(F)(F)F)cc3)ncn2)c1,residual activity,[13],87%
same,residual activity,[14],98%
same,residual activity,[9],94%
same,residual activity,[10],92%
same,residual activity,[3],97%
same,residual activity,[4],74%
same,residual activity,[5],94%
same,residual activity,[6],40%
O=C(Nc1nc2ccccc2n1CCN1CCOCC1)c1cccc([N+](=O)[O-])c1,residual activity,[9],108%
same,residual activity,[10],111%
CSc1nc(-c2ccc(F)cc2)c(-c2ccnc(NC(C)c3ccccc3)c2)[nH]1 (stereo unspecified),residual activity,[13],129%
same,residual activity,[14],100%
same,residual activity,[1],91%
same,residual activity,[2],84%
same,residual activity,[5],69%
same,residual activity,[6],14%
same,residual activity,[7],100%
same,residual activity,[8],87%
COc1ccc(COc2ccc(Cc3cnc(N)nc3N)cc2OC)cc1,residual activity,[9],116%
same,residual activity,[10],119%
same,residual activity,[1],120%
same,residual activity,[3],80%
same,residual activity,[4],51%
CC(C)c1nn(-c2c(Cl)cccc2Cl)c2nc(Cc3ccc(OCCO)cc3)[nH]c(=O)c12,residual activity,[12],96%
same,residual activity,[14],87%
same,residual activity,[9],97%
same,residual activity,[10],90%
same,residual activity,[1],85%
same,residual activity,[2],86%
same,residual activity,[3],81%
same,residual activity,[4],59%
same,residual activity,[15],87% (inactive)
same,residual activity,[16],84% (inactive)
same,residual activity,[5],88%
same,residual activity,[6],46%
same,residual activity,[7],88%
same,residual activity,[8],69%
O=S(=O)(c1cccc2cnccc12)N1CCCNCC1,residual activity,[4],25%
N#Cc1c(NC(=O)c2cccc3ccccc23)sc2c1CCCC2,residual activity,[12],94%
same,residual activity,[3],91%
same,residual activity,[4],68%
same,residual activity,[17],93%
same,residual activity,[7],93%
Nc1nccc(-c2c(-c3ccc(F)cc3)ncn2C2CCNCC2)n1,residual activity,[18],121%
same,residual activity,[13],117%
same,residual activity,[14],66%
same,residual activity,[19],117% (inactive)
same,residual activity,[2],78%
same,residual activity,[3],74%
same,residual activity,[4],49%
same,residual activity,[5],34%
same,residual activity,[6],9%
